From the supplement of paper PMC10849652
Targets with a hit are over-represented here; the source holds about 7,900 in all. About 0.6% of all pairs of compound and target were hits. Unmarked numbers belong to inactive results.

How the values were obtained:
Assay in all cases: log2 fold change, soluble protein after heating vs DMSO (PISA); higher = thermal stabilisation; K562 cells, 10 uM, 30 min; active = over 0.2 and 3.5 SD of the protein, either way, in both replicates (recomputed)
[1] = compound: CS(=O)(=O)c1ccc(-c2cnc(N)c(C(=O)Nc3ccccc3)n2)cc1
In short: (§1)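 K562 cells at 2×10^6 cells/mL were treated for 30 min with 10 μM compound, and aliquots were heated for 3 min over 48°C-58°C before pooling. Extraction used PBS with 0.5% NP-40 at 4°C, and soluble protein was the supernatant after 21,000xg for 90 min, measured by TMTpro 16plex LC-MS/MS with channel sums equalised. Thermal stability values, relative to control samples and from duplicates, are log2 fold changes.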

[2] = compound: C[C@@H](Oc1cc(-c2cnn(C3CCNCC3)c2)cnc1N)c1c(Cl)ccc(F)c1Cl [crizotinib]
In short: as §1

[3] = compound: C[C@@H]1COCCN1C2=NC(=NC(=C2)C3(CC3)S(=O)(=O)C)C4=C5C=CNC5=CC=C4
In short: as §1

[4] = compound: C[C@H](C1=CC=C(C=C1)C(=O)NC2=C3C=CNC3=NC=C2)N
In short: as §1

[5] = compound: C[C@H](Nc1ncnc2nc[nH]c12)c1cc2cccc(Cl)c2c(=O)n1-c1ccccc1 [duvelisib]
In short: as §1

[6] = compound: Cc1cc(Nc2cc(CN3CCOCC3)c3nc(C)c(Cc4ccc(Cl)cc4F)n3n2)n[nH]1 [gandotinib]
In short: as §1

[7] = compound: Cc1cc(Nc2cc(N3CCN(C)CC3)nc(Sc3ccc(NC(=O)C4CC4)cc3)n2)n[nH]1 [tozasertib]
In short: as §1

[8] = compound: Cc1cc(SCc2sc(-c3ccc(C(F)(F)F)cc3)nc2C)ccc1OCC(=O)O
In short: as §1

[9] = compound: Cc1ccc(-n2nc(C(C)(C)C)cc2NC(=O)Nc2ccc(OCCN3CCOCC3)c3ccccc23)cc1 [doramapimod]
In short: as §1

[10] = compound: Cc1ccc(C(=O)N(CCCN)[C@@H](c2nc3cc(Cl)ccc3c(=O)n2Cc2ccccc2)C(C)C)cc1 [ispinesib]
In short: as §1

[11] = compound: Cc1ccc(NC(=O)c2ccc(CN3CC[C@H](N(C)C)C3)c(C(F)(F)F)c2)cc1Nc1nccc(-c2cncnc2)n1 [bafetinib]
In short: as §1

[12] = compound: Cc1cccc(CC(=O)N2CCc3c2ccc(-c2cn(C)c4ncnc(N)c24)c3F)n1
In short: as §1

[13] = compound: Cc1cn(-c2cc(NC(=O)c3ccc(C)c(Nc4nccc(-c5cccnc5)n4)c3)cc(C(F)(F)F)c2)cn1 [nilotinib]
In short: as §1

[14] = compound: Cc1nc(Nc2n[nH]c3c2CN(C(=O)N[C@H](CN(C)C)c2ccccc2)C3(C)C)c2sccc2n1
In short: as §1

[15] = compound: Cc1nc(Nc2ncc(C(=O)Nc3c(C)cccc3Cl)s2)cc(N2CCN(CCO)CC2)n1 [dasatinib]
In short: as §1

[16] = compound: Cc1ncc(-c2ccnc(Nc3ccc(S(C)(=O)=O)cc3)n2)n1C(C)C
In short: as §1

[17] = compound: Cn1cc(-c2ccc3c(c2)CCN3C(=O)Cc2cccc(C(F)(F)F)c2)c2c(N)ncnc21
In short: as §1

[18] = compound: Cn1cc(-c2ccc3nnc(C(F)(F)c4ccc5ncccc5c4)n3n2)cn1
In short: as §1

[19] = compound: Cn1cncc1[C@@](N)(c1ccc(Cl)cc1)c1ccc2c(c1)c(-c1cccc(Cl)c1)cc(=O)n2C [tipifarnib]
In short: as §1

[20] = compound: FC(F)(F)c1ccc(/C=C/c2nc(COc3ccc(CCCCn4ccnn4)cc3)co2)cc1 [mubritinib]
In short: as §1

Chain of UniProt Q9UPN7 (Q9UPN7 whole entry, looked up): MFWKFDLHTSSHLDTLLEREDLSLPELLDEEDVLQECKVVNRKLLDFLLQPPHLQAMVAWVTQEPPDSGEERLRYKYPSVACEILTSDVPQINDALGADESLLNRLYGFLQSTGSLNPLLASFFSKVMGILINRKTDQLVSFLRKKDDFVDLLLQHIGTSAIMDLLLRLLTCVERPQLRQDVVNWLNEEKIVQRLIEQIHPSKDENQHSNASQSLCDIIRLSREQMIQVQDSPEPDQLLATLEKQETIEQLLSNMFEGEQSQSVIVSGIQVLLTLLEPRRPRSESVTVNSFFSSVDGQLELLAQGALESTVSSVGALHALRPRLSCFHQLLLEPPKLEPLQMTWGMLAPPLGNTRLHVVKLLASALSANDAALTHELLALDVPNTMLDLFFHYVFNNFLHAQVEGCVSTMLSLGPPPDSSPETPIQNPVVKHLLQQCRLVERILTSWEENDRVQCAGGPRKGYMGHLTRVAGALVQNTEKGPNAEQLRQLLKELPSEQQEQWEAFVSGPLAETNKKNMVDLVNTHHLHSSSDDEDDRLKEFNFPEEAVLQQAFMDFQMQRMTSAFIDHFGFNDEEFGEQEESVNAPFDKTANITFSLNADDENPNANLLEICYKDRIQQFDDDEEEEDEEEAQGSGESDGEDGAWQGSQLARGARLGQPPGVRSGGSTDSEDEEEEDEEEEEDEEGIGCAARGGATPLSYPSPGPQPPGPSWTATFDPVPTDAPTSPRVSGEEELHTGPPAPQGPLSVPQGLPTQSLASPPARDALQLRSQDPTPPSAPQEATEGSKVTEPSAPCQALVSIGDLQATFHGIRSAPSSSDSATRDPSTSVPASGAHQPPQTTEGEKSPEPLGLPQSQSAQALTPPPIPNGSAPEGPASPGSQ
Chain of UniProt O43924 (O43924 whole entry, looked up): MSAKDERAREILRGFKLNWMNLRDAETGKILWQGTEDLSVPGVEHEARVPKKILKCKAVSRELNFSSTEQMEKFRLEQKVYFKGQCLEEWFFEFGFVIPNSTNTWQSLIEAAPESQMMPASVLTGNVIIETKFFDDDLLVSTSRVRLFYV
Chain of UniProt O00408 (O00408 whole entry, looked up): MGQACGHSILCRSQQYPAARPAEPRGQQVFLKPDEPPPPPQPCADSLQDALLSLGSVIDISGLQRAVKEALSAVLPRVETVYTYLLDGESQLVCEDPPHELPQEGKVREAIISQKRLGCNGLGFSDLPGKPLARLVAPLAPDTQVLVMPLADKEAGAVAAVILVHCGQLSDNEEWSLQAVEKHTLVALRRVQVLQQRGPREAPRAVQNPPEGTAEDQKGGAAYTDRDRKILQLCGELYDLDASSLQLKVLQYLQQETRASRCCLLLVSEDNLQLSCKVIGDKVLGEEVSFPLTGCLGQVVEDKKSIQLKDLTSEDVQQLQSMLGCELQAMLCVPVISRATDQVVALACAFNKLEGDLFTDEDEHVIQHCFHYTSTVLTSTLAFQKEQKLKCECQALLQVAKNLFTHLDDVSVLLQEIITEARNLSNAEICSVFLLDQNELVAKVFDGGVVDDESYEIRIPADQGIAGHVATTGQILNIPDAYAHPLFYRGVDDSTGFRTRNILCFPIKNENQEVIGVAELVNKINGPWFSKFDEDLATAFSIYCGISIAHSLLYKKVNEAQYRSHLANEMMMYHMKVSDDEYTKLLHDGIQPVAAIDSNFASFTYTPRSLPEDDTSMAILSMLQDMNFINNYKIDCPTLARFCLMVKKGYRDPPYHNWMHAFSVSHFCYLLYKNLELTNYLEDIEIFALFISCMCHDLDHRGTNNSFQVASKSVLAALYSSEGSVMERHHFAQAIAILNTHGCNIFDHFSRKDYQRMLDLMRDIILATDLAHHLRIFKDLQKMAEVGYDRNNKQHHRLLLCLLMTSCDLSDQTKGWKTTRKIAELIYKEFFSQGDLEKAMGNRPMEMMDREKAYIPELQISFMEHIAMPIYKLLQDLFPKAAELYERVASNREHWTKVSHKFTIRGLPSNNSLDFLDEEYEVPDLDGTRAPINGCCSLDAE
Chain of UniProt O15530 (O15530 whole entry, looked up): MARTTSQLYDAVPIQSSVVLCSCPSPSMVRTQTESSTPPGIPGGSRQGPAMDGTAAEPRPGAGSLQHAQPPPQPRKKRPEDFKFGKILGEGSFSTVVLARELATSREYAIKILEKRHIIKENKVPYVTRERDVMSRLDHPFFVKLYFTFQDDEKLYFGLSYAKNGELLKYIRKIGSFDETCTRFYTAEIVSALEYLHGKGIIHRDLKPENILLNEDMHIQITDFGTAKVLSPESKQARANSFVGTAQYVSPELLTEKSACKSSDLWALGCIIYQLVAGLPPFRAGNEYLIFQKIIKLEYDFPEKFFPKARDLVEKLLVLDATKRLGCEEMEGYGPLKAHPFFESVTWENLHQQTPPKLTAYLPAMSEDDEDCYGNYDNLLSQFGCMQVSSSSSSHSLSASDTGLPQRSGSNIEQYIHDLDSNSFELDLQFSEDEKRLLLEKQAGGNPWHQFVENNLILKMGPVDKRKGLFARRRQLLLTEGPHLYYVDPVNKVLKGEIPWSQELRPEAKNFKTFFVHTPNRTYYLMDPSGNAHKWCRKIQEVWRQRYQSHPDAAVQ
Chain of UniProt Q6GMV3 (Q6GMV3 whole entry, looked up): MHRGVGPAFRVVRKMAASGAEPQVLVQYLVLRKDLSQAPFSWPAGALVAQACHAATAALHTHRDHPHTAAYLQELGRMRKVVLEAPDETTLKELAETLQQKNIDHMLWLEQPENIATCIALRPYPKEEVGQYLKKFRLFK
Chain of UniProt Q10713 (Q10713 whole entry, looked up): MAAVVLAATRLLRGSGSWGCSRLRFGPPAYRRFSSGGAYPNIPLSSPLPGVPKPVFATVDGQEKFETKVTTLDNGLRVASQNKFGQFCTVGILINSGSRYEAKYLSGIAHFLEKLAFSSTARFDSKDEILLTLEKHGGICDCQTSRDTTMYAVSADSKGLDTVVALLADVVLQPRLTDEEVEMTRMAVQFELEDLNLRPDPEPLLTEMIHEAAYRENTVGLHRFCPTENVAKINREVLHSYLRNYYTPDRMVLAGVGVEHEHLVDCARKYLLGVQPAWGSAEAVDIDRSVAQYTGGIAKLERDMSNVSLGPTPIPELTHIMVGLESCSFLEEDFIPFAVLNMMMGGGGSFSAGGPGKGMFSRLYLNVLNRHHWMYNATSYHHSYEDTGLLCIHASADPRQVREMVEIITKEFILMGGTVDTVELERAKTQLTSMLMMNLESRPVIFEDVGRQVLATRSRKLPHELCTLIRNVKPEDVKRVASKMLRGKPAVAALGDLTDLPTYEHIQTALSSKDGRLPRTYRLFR
Chain of UniProt P06454 (P06454 whole entry, looked up): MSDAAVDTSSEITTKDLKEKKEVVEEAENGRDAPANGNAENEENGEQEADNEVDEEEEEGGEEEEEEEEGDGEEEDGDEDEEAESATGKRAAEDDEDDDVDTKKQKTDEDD

Row | Target | log2 fold change [1] | log2 fold change [2] | log2 fold change [3] | log2 fold change [4] | log2 fold change [5] | log2 fold change [6] | log2 fold change [7] | log2 fold change [8] | log2 fold change [9] | log2 fold change [10] | log2 fold change [11] | log2 fold change [12] | log2 fold change [13] | log2 fold change [14] | log2 fold change [15] | log2 fold change [16] | log2 fold change [17] | log2 fold change [18] | log2 fold change [19] | log2 fold change [20]
1 | PPP6R1 (UniProt Q9UPN7) | -0.013 | -0.018 | 0.125 | 0.012 | 0.027 | -0.078 | 0.084 | -0.01 | 0.01 | -0.002 | -0.024 | 0.022 | 0.003 | -0.031 | -0.02 | -0.008 | 0.003 | 0.02 | 0.01 | 0.043
2 | PDPK1 (UniProt O15530) | -0.066 | -0.282 (active) | 0.081 | 0.013 | -0.206 | -0.173 | -0.085 | 0.015 | 0.003 | -0.143 | -0.06 | 0.051 | -0.104 | 0.089 | -0.169 | -0.084 | 0.077 | 0.011 | -0.043 | 0.022
3 | PMPCA (UniProt Q10713) | 0.006 | -0.014 | 0.033 | -0.07 | 0.055 | -0.076 | -0.022 | -0.011 | 0.028 | -0.043 | 0.063 | 0.016 | 0.024 | 0.057 | 0.54 (active) | -0.096 | 0.067 | 0.04 | 0.285 (active) | 0.087
4 | PTMA (UniProt P06454) | -0.041 | -0.302 | -0.155 | -0.034 | 0.006 | 0.059 | 0.154 | -0.042 | 0.072 | 0.199 | -0.076 | -0.047 | 0.023 | 0.001 | -0.01 | -0.031 | 0.177 | -0.147 | -0.02 | 0.109
5 | PDE6D (UniProt O43924) | -0.165 | 0.001 | 0.079 | -0.148 | 0.109 | -0.202 | -0.076 | -0.098 | 0.084 | – | 0.266 | 0.169 | 0.191 | -0.238 | 0.026 | 0.011 | 0.385 | – | – | 0.565
6 | PCBP2 (UniProt F8VRH0) | -0.181 | -0.075 | -0.22 | -0.267 | -0.299 | 0.013 | -0.055 | 0.074 | -0.225 | – | 0.293 | -0.039 | -0.347 | -0.215 | -0.146 | -0.009 | 0.112 | – | 0.067 | 0.129
7 | PDE2A (UniProt O00408) | -0.064 | 0.004 | 0.223 | -0.108 | 0.034 | 0.117 | -0.105 | 0.045 | -0.026 | -0.067 | 0.021 | -0.02 | 0.023 | 0.016 | -0.103 | -0.012 | 0.063 | -0.03 | -0.031 | -0.051
8 | PTRHD1 (UniProt Q6GMV3) | 0.003 | 0.006 | 0.184 | -0.097 | 0.18 | 0.08 | 0.037 | 0.022 | -0.036 | 0.225 | -0.067 | 0.024 | 0.08 | -0.032 | -0.007 | -0.061 | 0.111 | 0.332 (active) | 0.028 | 0.043
